Among the data in PubChem BioAssay AID2058 (Sanford-Burnham Center for Chemical Genomics, 2009) are inhibition values, retold here.

About 150 (0.052%) of roughly 290,000 compounds were called active. Shown is part of a subset that was picked to be rich in actives. Potency and affinity values are given separately. Values without a mark were called inactive.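 How the source made its calls: active means inhibition of at least 50% with at least 30 cells and total cytoplasm GFP at most 10,000,000; inconclusive means under 30 cells or total GFP of 10,000,000 plus; inactive means the rest.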

The target in the assay is G-protein coupled receptor 35 (Homo sapiens) (UniProt Q9HC97). Briefly: GPR35 antagonists blocking zaprinast-driven arrestin recruitment, primary screen, imaging, U2OS, beta-arrestin-GFP, zaprinast agonist (AID 2058). The following applies: U2OS GPR35 beta-arrestin-GFP translocation imaging, zaprinast antagonism; at 10 µM; active compounds read high. On the technique in general: Arrestin recruitment assays detect the binding of arrestin to an activated receptor.
Sequence of G-protein coupled receptor 35 (Homo sapiens) (Q9HC97 whole entry, looked up): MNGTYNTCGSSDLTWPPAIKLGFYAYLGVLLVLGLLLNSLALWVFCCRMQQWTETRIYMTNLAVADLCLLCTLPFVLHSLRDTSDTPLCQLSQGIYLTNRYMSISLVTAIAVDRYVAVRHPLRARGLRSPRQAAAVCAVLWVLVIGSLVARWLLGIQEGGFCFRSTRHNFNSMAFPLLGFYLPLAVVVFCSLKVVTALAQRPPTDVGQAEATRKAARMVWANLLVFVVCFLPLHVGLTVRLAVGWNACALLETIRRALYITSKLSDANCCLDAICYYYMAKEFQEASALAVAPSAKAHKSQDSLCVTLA
As usually defined, the inhibition is the change of the read-out against control, counted positive when it falls. Consider `Clc1ccc(NC2=NCCCS2)cc1Cl`, for which the inhibition was -7.1%.

For the molecule `c1ccc2c(c1)[nH]c1cnccc12`, the inhibition was -1.7%. As for `Cc1c2ccncc2c(C)c2c1[nH]c1ccccc12`, the inhibition is 57.9% (active).

`Cc1nccc2c1[nH]c1ccccc12`: the inhibition was 2.3%. Under `CN1/C(=C\C=C\C2=[N+](C)c3ccc4ccccc4c3C2(C)C)C(C)(C)c2ccccc21` stands 111% (active); under `CCCNS(=O)(=O)c1ccc(OCC(=O)N2CCN(C)CC2)cc1`, 3.2%; under `COc1ccc(NC(=O)c2cn(CCC#N)nc2-c2cccc(Br)c2)cc1`, -0.5%. As to `COc1cccc(CN2CCCCC2c2cccnc2)c1` (stereo not given), the inhibition is 11.2%. As to `COc1cccc(-c2nn(Cc3ccccc3)cc2C(=O)O)c1`, the inhibition was 21.1%. Under `CCCCNC(=O)NC(C(N)=O)P(=O)(OCC)OCC` (stereo not given) stands -6.8%. In the case of `CN1/C(=C\C=C2C(=O)NC(=O)NC2=O)C(C)(C)c2ccccc21` it was 1.5%; in that of `COc1cccc(C2CC3C(=O)C=CC2N3Cc2ccccc2)c1` (stereo not given), 58.2% (active); in that of `CN1/C(=C\C=Nc2ccccc2)C(C)(C)c2ccccc21`, -7.9%. On to `Cc1ccc(C(=O)Nc2ccc(-n3ccnc3P(=O)(O)c3ccccc3)cc2)cc1`, for which the inhibition is -2.7%. Under `CCOc1ccc(Cl)cc1CNCCc1ccc(F)cc1` stands -1.9%.
